Source: ChEMBL document CHEMBL3988442, “University of Dundee, Small-Polar-MMV Screening Library” (2021)
For some of these results: Measured potencies and affinities stand elsewhere.

Legend:
Parameters in all cases: scale not given: direction of the effect not stated beside the values
[1] = target: Protein translocase subunit SecA (Escherichia coli (strain K12)) (UniProt P10408); experiment: Assay to Identify E. coli SecA ATPase Inhibitors; format: functional; conditions: 30 µM
[2] = target: T1, Ubiquitin-activating enzyme e1, putative (Leishmania donovani (strain BPK282A1)) (UniProt E9BSI1); experiment: Leishmania donovani Ubiquitin Activating Enzyme (LdE1); format: functional; conditions: 30 µM
T1 sequence (whole entry): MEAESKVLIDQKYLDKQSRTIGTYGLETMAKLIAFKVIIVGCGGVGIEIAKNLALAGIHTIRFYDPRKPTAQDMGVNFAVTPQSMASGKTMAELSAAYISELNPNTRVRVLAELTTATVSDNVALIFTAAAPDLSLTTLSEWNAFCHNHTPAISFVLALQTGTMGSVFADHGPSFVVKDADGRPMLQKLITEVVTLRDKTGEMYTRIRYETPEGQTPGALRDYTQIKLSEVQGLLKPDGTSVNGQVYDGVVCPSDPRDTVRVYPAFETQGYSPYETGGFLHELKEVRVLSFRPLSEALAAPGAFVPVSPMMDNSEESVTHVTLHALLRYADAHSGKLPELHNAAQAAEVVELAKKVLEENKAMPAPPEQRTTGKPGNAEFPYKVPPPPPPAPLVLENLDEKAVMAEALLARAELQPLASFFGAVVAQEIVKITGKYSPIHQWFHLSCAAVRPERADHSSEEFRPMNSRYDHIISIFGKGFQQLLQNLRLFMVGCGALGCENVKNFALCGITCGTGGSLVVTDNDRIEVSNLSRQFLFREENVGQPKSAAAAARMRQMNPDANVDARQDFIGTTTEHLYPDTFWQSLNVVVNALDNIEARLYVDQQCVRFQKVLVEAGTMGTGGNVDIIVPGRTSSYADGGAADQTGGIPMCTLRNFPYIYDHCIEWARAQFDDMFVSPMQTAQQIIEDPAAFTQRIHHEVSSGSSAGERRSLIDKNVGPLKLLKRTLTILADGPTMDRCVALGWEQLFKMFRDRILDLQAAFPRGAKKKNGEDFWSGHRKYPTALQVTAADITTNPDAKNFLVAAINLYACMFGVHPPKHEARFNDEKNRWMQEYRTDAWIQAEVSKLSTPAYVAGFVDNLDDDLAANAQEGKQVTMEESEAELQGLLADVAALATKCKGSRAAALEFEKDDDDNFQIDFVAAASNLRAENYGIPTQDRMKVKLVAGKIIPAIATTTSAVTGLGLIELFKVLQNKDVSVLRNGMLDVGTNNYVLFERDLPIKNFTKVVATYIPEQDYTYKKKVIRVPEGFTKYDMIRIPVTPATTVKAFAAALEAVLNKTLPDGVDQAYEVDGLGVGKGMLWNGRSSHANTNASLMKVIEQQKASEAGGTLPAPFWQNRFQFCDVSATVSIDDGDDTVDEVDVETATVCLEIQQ

[3] = target: AMP-activated protein kinase, AMPK (Homo sapiens) (UniProt P54646+O43741+P54619+Q9UGJ0+Q9Y478+Q13131+Q9UGI9); experiment: AMP-dependent Kinase enzyme assay. An in vitro enzyme assay that detects ADP turnover that is directly proportional to AMPK activity. This uses naive AMPK that is activated during the assay with MK-8722; format: functional; conditions: 30 µM
[4] = target: Sialic acid-binding Ig-like lectin 9 (Homo sapiens) (UniProt Q9Y336); experiment: Hs-Siglec9 ALPHAscreen SOP 20170721; conditions: 10 µM
Sialic acid-binding Ig-like lectin 9 (Homo sapiens), sequence (Q9Y336 whole entry): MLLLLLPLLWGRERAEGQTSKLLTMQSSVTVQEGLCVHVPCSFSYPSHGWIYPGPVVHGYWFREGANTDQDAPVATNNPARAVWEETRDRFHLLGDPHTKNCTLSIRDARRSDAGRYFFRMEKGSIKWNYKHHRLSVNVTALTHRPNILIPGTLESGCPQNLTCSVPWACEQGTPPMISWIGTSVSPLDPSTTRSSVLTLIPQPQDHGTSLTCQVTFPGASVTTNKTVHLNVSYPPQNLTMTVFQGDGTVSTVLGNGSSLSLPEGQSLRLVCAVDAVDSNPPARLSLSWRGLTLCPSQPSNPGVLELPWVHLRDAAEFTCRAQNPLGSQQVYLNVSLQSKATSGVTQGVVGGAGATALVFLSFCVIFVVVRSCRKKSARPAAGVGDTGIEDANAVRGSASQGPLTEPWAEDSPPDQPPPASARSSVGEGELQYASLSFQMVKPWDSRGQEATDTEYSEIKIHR

Trypanosoma cruzi = experiment: Trypanosoma cruzi phosphomannomutase and mannose-1-phosphate guanylyltransferase assay; format: functional; conditions: 10 µM
[5] = target: T2, Arginase-2, mitochondrial (Homo sapiens) (UniProt P78540); experiment: in vitro enzyme assay to detect the production of urea directly proportional to the activity of Arginase II; format: functional; conditions: 33.3 µM; further: in the data most compounds retested in dose-response had high values
T2 sequence (whole entry): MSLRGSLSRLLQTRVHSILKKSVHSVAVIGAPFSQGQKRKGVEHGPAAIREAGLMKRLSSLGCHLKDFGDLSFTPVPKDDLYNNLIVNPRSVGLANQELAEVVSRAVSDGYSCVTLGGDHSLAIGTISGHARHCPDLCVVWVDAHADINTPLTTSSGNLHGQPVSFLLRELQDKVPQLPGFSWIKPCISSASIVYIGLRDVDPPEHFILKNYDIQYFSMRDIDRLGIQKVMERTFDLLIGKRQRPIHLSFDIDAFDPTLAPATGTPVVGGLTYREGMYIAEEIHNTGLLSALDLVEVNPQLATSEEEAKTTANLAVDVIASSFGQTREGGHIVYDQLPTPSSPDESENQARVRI

[6] = target: T3, Proteasome subunit beta (Trypanosoma cruzi) (UniProt O96673); experiment: Trypanosoma cruzi proteasome chymotrypsin-like activity (TcProtChymo) assay.; further: in the data most compounds retested in dose-response had high values; format: functional; conditions: 9.37 µM
T3 sequence (whole entry): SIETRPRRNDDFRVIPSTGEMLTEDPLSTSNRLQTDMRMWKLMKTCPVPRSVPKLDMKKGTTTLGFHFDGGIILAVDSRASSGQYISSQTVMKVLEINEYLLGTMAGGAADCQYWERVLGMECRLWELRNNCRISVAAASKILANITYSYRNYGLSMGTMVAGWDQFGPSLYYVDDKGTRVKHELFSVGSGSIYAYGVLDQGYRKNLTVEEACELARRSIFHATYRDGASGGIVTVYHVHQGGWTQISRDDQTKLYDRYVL

Homo sapiens = species: Homo sapiens; experiment: To identify inhibition of the IFN signalling (Jak-Stat) pathway via expression of an eGFP reporter gene under the control of an IFN-stimulated response element (ISRE) containing MxA promoter.; format: functional; conditions: 30 µM
[7] = target: T4, Tyrosyl-tRNA synthetase, putative (Trypanosoma cruzi (strain CL Brener)) (UniProt Q4DSP6); experiment: Trypanosoma cruzi tyrosyl tRNA synthetase (TcYRS) _High Tyrosine SOP; format: functional; conditions: 30 µM; further: in the data most compounds retested in dose-response had high values
T4 sequence (whole entry): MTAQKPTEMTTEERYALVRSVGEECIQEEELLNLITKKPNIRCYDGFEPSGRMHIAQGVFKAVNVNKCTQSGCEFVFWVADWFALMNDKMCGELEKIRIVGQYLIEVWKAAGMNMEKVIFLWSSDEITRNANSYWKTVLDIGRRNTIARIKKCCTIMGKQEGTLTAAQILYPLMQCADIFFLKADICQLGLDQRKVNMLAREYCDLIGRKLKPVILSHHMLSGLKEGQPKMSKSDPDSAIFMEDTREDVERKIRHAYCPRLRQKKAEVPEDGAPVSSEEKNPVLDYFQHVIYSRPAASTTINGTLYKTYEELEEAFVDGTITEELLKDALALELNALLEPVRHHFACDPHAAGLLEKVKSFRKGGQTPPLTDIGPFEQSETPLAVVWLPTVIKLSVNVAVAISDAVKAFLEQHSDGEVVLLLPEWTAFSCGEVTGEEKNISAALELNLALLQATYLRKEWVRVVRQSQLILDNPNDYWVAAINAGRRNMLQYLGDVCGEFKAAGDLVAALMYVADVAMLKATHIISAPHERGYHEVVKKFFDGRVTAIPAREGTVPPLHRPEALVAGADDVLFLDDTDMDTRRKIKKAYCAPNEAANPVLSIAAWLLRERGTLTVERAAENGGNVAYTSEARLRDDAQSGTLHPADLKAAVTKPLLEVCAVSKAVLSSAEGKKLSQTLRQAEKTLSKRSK

[8] = target: T4, Tyrosyl-tRNA synthetase, putative (Trypanosoma cruzi (strain CL Brener)); experiment: Trypanosoma cruzi tyrosyl tRNA synthetase (TcYRS) SOP; format: functional; conditions: 30 µM
[9] = target: Chromo domain-containing protein 1 (Saccharomyces cerevisiae (strain ATCC 204508 / S288c) (Baker's yeast)) (UniProt P32657); experiment: ScCHD-1 Enzyme Inhibition Assay; format: functional; conditions: 30 µM; further: in the data most compounds retested in dose-response had high values
Chromo domain-containing protein 1 (Saccharomyces cerevisiae (strain ATCC 204508 / S288c) (Baker's yeast)), sequence (P32657 whole entry, the tested form may be a part): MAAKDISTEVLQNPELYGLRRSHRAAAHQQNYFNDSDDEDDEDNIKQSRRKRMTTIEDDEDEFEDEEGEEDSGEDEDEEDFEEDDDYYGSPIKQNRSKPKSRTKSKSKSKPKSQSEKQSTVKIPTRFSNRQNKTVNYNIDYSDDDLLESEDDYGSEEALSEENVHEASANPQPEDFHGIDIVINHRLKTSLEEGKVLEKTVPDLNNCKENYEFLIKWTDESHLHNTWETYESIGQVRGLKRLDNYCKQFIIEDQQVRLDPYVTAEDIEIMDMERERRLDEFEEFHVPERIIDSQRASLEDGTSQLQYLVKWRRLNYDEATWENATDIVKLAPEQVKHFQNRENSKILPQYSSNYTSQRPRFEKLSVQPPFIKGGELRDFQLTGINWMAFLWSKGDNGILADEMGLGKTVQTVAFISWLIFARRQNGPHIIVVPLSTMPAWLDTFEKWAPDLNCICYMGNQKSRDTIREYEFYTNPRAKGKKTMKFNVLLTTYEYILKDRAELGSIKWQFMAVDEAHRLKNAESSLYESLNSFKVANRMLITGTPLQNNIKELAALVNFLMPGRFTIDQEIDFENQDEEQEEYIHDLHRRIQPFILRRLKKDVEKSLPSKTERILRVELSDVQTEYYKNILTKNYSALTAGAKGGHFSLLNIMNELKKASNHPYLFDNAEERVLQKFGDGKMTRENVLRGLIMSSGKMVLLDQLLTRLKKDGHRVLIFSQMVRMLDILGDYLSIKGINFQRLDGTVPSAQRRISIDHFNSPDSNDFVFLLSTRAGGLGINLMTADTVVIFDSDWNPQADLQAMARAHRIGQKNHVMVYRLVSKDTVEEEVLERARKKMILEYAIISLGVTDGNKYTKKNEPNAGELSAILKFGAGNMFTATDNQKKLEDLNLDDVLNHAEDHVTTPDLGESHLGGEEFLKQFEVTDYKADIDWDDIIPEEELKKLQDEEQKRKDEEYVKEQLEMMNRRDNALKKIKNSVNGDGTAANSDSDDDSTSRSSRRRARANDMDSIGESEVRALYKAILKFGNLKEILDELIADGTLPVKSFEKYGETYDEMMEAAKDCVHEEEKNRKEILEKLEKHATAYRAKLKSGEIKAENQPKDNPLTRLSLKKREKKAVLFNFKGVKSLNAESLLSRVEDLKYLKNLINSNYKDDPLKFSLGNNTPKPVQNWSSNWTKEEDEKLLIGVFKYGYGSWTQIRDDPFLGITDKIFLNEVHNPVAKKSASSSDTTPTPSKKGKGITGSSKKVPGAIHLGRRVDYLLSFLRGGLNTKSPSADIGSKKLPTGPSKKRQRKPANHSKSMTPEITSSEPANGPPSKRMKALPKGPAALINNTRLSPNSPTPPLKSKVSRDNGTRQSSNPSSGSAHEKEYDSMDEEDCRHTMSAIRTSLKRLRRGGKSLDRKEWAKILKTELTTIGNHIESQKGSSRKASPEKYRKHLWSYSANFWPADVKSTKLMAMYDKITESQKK

Protein translocase subunit SecA (Escherichia coli (strain K12)), sequence (P10408 whole entry): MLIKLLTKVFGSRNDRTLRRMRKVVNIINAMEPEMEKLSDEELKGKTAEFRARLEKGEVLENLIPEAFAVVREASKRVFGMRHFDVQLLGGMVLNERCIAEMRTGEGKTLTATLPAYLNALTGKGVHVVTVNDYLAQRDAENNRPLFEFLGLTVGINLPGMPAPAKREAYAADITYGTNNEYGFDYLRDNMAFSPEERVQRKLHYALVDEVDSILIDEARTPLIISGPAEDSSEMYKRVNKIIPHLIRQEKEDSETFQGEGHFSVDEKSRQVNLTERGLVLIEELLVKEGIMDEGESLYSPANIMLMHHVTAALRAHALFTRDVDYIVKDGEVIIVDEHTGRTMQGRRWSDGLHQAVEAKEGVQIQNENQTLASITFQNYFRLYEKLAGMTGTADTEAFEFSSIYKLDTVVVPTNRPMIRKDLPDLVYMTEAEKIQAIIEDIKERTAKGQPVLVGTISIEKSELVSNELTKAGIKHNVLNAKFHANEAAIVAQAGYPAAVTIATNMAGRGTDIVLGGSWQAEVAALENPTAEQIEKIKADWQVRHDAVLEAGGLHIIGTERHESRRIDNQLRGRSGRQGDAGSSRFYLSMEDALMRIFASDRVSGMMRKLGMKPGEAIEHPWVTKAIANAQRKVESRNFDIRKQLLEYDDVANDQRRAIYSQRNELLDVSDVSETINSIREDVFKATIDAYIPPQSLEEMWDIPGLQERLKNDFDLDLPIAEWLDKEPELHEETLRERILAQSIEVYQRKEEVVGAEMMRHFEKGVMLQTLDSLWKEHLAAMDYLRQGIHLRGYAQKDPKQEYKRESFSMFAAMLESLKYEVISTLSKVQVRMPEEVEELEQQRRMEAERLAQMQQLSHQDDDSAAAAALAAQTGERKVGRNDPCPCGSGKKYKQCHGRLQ

COc1cnc(N2CCC(Oc3ccccc3OC)(C(=O)O)CC2)nc1
Percent Effect [1]: -5.13% | Percent Effect [2]: 11% | Percent Effect [3]: 0.422% | Percent Effect [4]: 4.04% | Percent Effect (Trypanosoma cruzi): 0.595% | Percent Effect [5]: -2% | Percent Effect [6]: 8.99% | Percent Effect (Homo sapiens): -4.79% | Percent Effect [7]: 5.21% | Percent Effect [8]: 8.64% | Percent Effect [9]: -4.67%

NC(=O)C1CN(C(=O)Nc2cc(Cl)cc(Cl)c2)CCO1 (stereo not drawn)
Percent Effect [1]: -2.58% | Percent Effect [2]: 0% | Percent Effect [3]: 0.0499% | Percent Effect [4]: 4.99% | Percent Effect (Trypanosoma cruzi): 4.17% | Percent Effect [5]: -3.19% | Percent Effect [6]: 12.1% | Percent Effect (Homo sapiens): 22.7% | Percent Effect [7]: 4.17% | Percent Effect [8]: 11.1% | Percent Effect [9]: 2.8%

CCN(CC)Cc1ccc(C(=O)N2CCN(CC(C)O)CC2)cc1 (stereo not drawn)
Percent Effect [1]: -4.12% | Percent Effect [2]: 0% | Percent Effect [3]: -3.46% | Percent Effect [4]: 8.13% | Percent Effect (Trypanosoma cruzi): -0.472% | Percent Effect [5]: -2.81% | Percent Effect [6]: -4.5% | Percent Effect (Homo sapiens): -2.61% | Percent Effect [7]: 4.43% | Percent Effect [8]: 1.24% | Percent Effect [9]: 0.847%

Cc1cn2c(n1)CCC(NC(=O)c1cnc(C)nc1C(C)C)C2 (stereo not drawn)
Percent Effect [1]: -4.68% | Percent Effect [2]: 10.4% | Percent Effect [3]: -12.2% | Percent Effect [4]: 12.9% | Percent Effect (Trypanosoma cruzi): 3.23% | Percent Effect [5]: 1.9% | Percent Effect [6]: 3.48% | Percent Effect (Homo sapiens): 1.24% | Percent Effect [7]: 10.5% | Percent Effect [8]: 18.8% | Percent Effect [9]: -16.9%

Cc1cccc(NC(=O)CNC(=O)Cn2ncc(Cl)c(Cl)c2=O)c1C
Percent Effect [1]: -1.81% | Percent Effect [2]: 0% | Percent Effect [3]: 26% | Percent Effect [4]: 2.69% | Percent Effect (Trypanosoma cruzi): -8.4% | Percent Effect [5]: 0% | Percent Effect [6]: 16.6% | Percent Effect (Homo sapiens): 23.8% | Percent Effect [7]: 11.9% | Percent Effect [8]: -1.22% | Percent Effect [9]: 7.2%

CCCNC(=O)Cn1cc(-c2ccccc2)cn1
Percent Effect [1]: -4.24% | Percent Effect [2]: 8.86% | Percent Effect [3]: 12.1% | Percent Effect [4]: -0.382% | Percent Effect (Trypanosoma cruzi): -5.64% | Percent Effect [5]: -0.645% | Percent Effect [6]: 4.97% | Percent Effect (Homo sapiens): 8.94% | Percent Effect [7]: 2.08% | Percent Effect [8]: 7.59% | Percent Effect [9]: -18.4%

Cc1cccnc1NC(=O)NC(C)Cn1cccn1 (stereo not drawn)
Percent Effect [1]: -8.41% | Percent Effect [2]: 10.4% | Percent Effect [3]: 7.9% | Percent Effect [4]: 3.8% | Percent Effect (Trypanosoma cruzi): -5.62% | Percent Effect [5]: 1.78% | Percent Effect [6]: 0.845% | Percent Effect (Homo sapiens): 23.3% | Percent Effect [7]: 3.88% | Percent Effect [8]: 2.44% | Percent Effect [9]: -4.43%

CCN(CC)C(=O)CCNc1cncc(-n2nc(C)cc2C)n1
Percent Effect [1]: -5.54% | Percent Effect [2]: 5.41% | Percent Effect [3]: 3.1% | Percent Effect [4]: -3.77% | Percent Effect (Trypanosoma cruzi): -7.92% | Percent Effect [5]: 4.71% | Percent Effect [6]: 13.1% | Percent Effect (Homo sapiens): 6.24% | Percent Effect [7]: 2.15% | Percent Effect [8]: 3.7% | Percent Effect [9]: -6.4%
